MITF inh – MITF inhibitors, primary screen, biochemical, AlphaScreen, human; AlphaScreen MITF homodimerization, bead proximity signal; hit rate 0.91% among 650,000; inhibition, % at 2.6 µM; AID 1259374, 2018; in the data active = inhibition above about 50%;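 also: 0% = vehicle wells with protein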
Target sequence (O75030 whole entry, looked up): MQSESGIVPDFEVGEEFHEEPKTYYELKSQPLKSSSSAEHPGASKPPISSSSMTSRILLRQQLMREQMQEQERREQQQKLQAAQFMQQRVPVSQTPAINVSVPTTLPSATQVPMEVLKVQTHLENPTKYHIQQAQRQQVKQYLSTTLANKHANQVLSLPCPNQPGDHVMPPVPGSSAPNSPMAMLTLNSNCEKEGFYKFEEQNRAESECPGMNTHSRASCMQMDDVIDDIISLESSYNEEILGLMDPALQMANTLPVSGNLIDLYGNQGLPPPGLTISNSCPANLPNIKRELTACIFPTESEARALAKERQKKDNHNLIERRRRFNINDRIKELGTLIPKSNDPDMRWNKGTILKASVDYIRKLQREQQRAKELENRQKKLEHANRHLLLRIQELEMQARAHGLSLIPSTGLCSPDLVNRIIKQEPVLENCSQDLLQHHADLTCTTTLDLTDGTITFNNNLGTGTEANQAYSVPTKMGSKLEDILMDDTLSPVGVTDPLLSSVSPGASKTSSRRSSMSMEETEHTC
FBW7 act – FBW7 E3 ligase activators, primary screen, biochemical, AlphaScreen, human; F-box/WD repeat-containing protein 7 (Homo sapiens), Q969H0; AlphaScreen FBW7–phospho-cyclin E peptide binding, activator screen; normalized activity (activation), % at 26.1 µM; hit rate 0.13% among 650,000; in the data active = normalized activity above about 1.9%;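 also: purified mutant Fbw7 with reduced substrate affinity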
GPR151 activ – activators of human GPR151, primary screen, cell-based, PathHunter beta-arrestin, luminescence. PathHunter beta-arrestin GPR151 cells. AID 1508602, 2020. hit rate 1% among 650,000. G-protein coupled receptor 151 (Homo sapiens), Q8TDV0. activation, % at 11.2 µM; in the data active = activation above about 4.9%;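 also: 0% = median of compound wells and 100% = cells with positive control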
TEAD-YAP block – TEAD-YAP interaction inhibition, primary screen, TEAD-YAP interaction inhibitor project, luminescence, HEK-TIYL cells | inhibition, % at 9.12 µM | TEAD-Gal4/YAP UAS-luciferase luminescence | hit rate 1.4% among 640,000; in the data active = inhibition above about 32%;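 also: 0% = median of test compound wells and 100% = reference inhibitor wells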
MITF inh conf – MITF inhibitors, retest of hits, confirmation, biochemical, AlphaScreen, triplicate. shares compounds with MITF inh. AlphaScreen MITF homodimerization, biotin/His-MITF beads. inhibition, % at 2.6 µM. hit rate 16% among 4,700. AID 1259372, 2018;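 active = inhibition above a cutoff derived from the DMSO control wells, cut at about 28% in these data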;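 also: 0% = MITF dimer wells with DMSO only; inhibitors lower the bead chemiluminescence by keeping MITF from dimerizing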
AS interf ctr – AlphaScreen optical interference compounds, counter-screen for MITF inhibitor project, biochemical, triplicate; shares compounds with MITF inh; LysRS AlphaScreen counterscreen, signal interference; inhibition, % at 2.6 µM; hit rate 7.6% among 4,700; AID 1259376, 2018;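 active = inhibition above a cutoff derived from the DMSO control wells, cut at about 30% in these data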
* marks the source's active call; other numbers are inactive results; x = not tested or not shown. The list is not random: actives were taken first. Their share in the collection is about 3.5%.

SMILES | MITF inh | FBW7 act | GPR151 activ | TEAD-YAP block | MITF inh conf | AS interf ctr
COCCNCCCCOc1ccc(Cl)c(Cl)c1 | 57* | 1 | 0 | 4 | -1 | -5
CN(C)c1ccc(/C=C(\C#N)c2nn(-c3ccccc3)c(N)c2C#N)cc1[N+](=O)[O-] | 8 | 0 | 2 | -4 | x | x
CCOC(=O)C1=CS/C(=C2/C(=S)C(C)(C)N(C(=O)CC(C)C)c3ccc(OCC)cc32)S1 | -4 | 0 | 0 | 7 | x | x
O=c1[nH]c(N2CCCC2)nc2c1CN(Cc1cccn1Cc1ccccc1F)CC2 | 3 | 0 | 1 | 16 | x | x
O=C(NCc1ccco1)Nc1c[nH]c2cccnc2c1=O | 59* | -1 | -1 | -4 | 81* | 87*
CCN(CC)C(=O)C1CCCN(c2cc(C(=O)NC3CCN(Cc4ccccc4)CC3)c3ccccc3n2)C1 (centres undefined) | 12 | 0 | 2 | 6 | x | x
Cc1c(C(=O)Nc2cccc(F)c2)cccc1[N+](=O)[O-] | -1 | 0 | 1 | 8 | x | x
CC(C)c1ccc(C(CC(=O)c2ccccc2)Nc2ccc(I)cc2)cc1 (centres undefined) | 5 | 0 | 2 | -2 | x | x
Cc1nn(C(=O)c2sc3ccccc3c2Cl)c(C)c1Sc1ccccc1 | -1 | 0 | 0 | 6 | x | x
Cc1cc(C)c(C2C(C#N)=C(N)Oc3n[nH]c(C)c32)cc1CSc1ccc(Br)cc1 (centres undefined) | 99* | -1 | 1 | -10 | -9 | -9
O=[N+]([O-])c1ccc(CN2CCC(N3CCN(c4ccccc4F)CC3)CC2)cc1 | -2 | 0 | -1 | 16 | x | x
Cc1ccc(S(=O)(=O)N2CCN(CC3CC4C=CC3C4)CC2)cc1 (centres undefined) | 68* | 0 | 2 | -52 | -3 | -2
CCOC(=O)C1CCCN(Cc2ccc(Br)cc2)C1 (centres undefined) | 57* | 0 | -1 | -12 | 1 | 14
COc1ccccc1N1CCN(Cc2cc([N+](=O)[O-])c3cccnc3c2O)CC1 | 18 | -1 | -1 | 14 | x | x
COc1cccc(-c2ncc3ccccn23)c1 | 68* | -1 | -1 | -58 | 14 | 32*
CC(=O)c1cccc(NC(=O)N2CCN(C/C=C/c3ccccc3)CC2)c1 | -4 | 0 | 0 | 2 | x | x
COc1cc(OC)cc(C(=O)N2CCN(Cc3ccccc3Cl)CC2)c1 | 60* | 0 | 0 | -12 | -2 | 2
COc1cc(N)ccc1NC(=O)CSc1ncnc2sc3c(c12)CCCC3 | 79* | 0 | 1 | 6 | 8 | 22
CCN1CCN(C2CCN(Cc3cccc([N+](=O)[O-])c3)CC2)CC1 | 23 | 0 | 2 | 8 | x | x
Cc1ccc(NC(=O)CC2Sc3ccccc3NC2=O)c(C)c1 (centres undefined) | 7 | 0 | 0 | 16 | x | x
CCOC(=O)CC(NC(=O)c1cc(OC)c(OC)c(OC)c1)c1cccc([N+](=O)[O-])c1 (centres undefined) | -19 | 0 | -1 | -6 | x | x
COc1cc(/C=C2/NC(=O)N(c3cccc(Cl)c3)C2=O)cc([N+](=O)[O-])c1O | 3 | 0 | 0 | 2 | x | x
CCc1ccc(CN2CCN(CC3CC=CCC3)CC2)cc1 (centres undefined) | 69* | 0 | -1 | -8 | -4 | 1
O=[N+]([O-])c1ccccc1CN1CCCC1 | 14 | 0 | 1 | -8 | x | x
Clc1ccccc1CN1CCN(C2CCCCCC2)CC1 | 74* | 0 | 0 | -3 | 0 | 1
SMILES | MITF inh | FBW7 act | GPR151 activ | TEAD-YAP block | MITF inh conf | AS interf ctr
Cc1cc(C)n2nc(SCC(=O)N3c4ccccc4CC3C)nc2n1 (centres undefined) | 15 | 0 | -2 | 6 | x | x
Cc1ccc(N(CCCCN2C(=O)c3ccccc3C2=O)C(=O)c2ccc([N+](=O)[O-])cc2)cc1 | 64* | 0 | -1 | -2 | 5 | 15
CCOCC(=O)N1CCC(c2ccc(OC)cc2)C1 (centres undefined) | 8 | 0 | 0 | 6 | x | x
CN1CCN(C2CCN(c3cccc(Cl)c3)CC2)CC1CCO (centres undefined) | 16 | 0 | -1 | -7 | x | x
C=CC1=C(C(=O)O)N2C(=O)[C@@H](NC(=O)/C(=N\O)c3csc(N)n3)[C@H]2SC1 (stereo in doubt) | 59* | 0 | 1 | -8 | 59* | 46*
O=C(CN1CCC(Cn2cnc3ccccc32)CC1)N1CCC(Cc2ccccc2)CC1 | 74* | 0 | -1 | 61* | 8 | 10
COc1cc(CN2CCN(Cc3ccccc3Br)CC2)c([N+](=O)[O-])cc1OC | 71* | 1 | 1 | -3 | 22 | 0
COc1cccc(CC(=O)Nc2noc3ccccc23)c1 | 9 | 0 | 1 | -8 | x | x

Source: PubChem BioAssay
